Experimental data reported in ChEMBL document CHEMBL5606458, “ASAP - ZIKV NS2B-NS3 protease fluorescence single point” (2024).
Among all 2,700 compounds or so, about 160 (5.9%) showed an effect of 50% or more. What follows is part of a selection rich in strong results, with near analogues and random picks from the rest.

Target: Nonstructural protein 3 (Zika virus) (UniProt A0A024AXB9)
Sequence (A0A024AXB9 as listed by the source): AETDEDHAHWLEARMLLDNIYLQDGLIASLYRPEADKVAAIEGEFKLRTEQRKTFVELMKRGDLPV

`c1ccc2c([C@H]3CCN(C[C@H]4CCCOC4)C3)c[nH]c2c1` showed an inhibition (PRVABC59, Concentration 49.5 uM, Number of replicates 2.0, Standard deviation 0.2718923543168702 %) of 3%, an inhibition (PRVABC59, Concentration 99.01 uM, Number of replicates 2.0, Standard deviation 1.3138002130824364 %) of 7.93% and an inhibition (PRVABC59, Concentration 198.0 uM, Number of replicates 2.0, Standard deviation 0.8779424567170888 %) of 17.5%.
`CCn1ccnc(N2CC[C@H](c3c[nH]c4ccccc34)C2)c1=O` gave an inhibition (PRVABC59, Concentration 49.5 uM, Number of replicates 2.0, Standard deviation 0.8076182483405395 %) of 8.04%, an inhibition (PRVABC59, Concentration 99.01 uM, Number of replicates 2.0, Standard deviation 0.7356695318349864 %) of 17.6% and an inhibition (PRVABC59, Concentration 198.0 uM, Number of replicates 2.0, Standard deviation 0.07734519898888803 %) of 32.1%.
Work on `OC1CCN(Cc2c[nH]c3ccccc23)CC1` yielded an inhibition (PRVABC59, Concentration 49.5 uM, Number of replicates 2.0, Standard deviation 2.7698787458435845 %) of 5.44%, an inhibition (PRVABC59, Concentration 99.01 uM, Number of replicates 2.0, Standard deviation 2.6829105784026894 %) of 11.6% and an inhibition (PRVABC59, Concentration 198.0 uM, Number of replicates 2.0, Standard deviation 2.633683059341965 %) of 21.9%.
For `c1ccc2c(CN3CCCCC3)c[nH]c2c1`, the inhibition (PRVABC59, Concentration 49.5 uM, Number of replicates 2.0, Standard deviation 0.27567478108963184 %) was 10.6%, the inhibition (PRVABC59, Concentration 99.01 uM, Number of replicates 2.0, Standard deviation 0.4102311237715717 %) was 22.8% and the inhibition (PRVABC59, Concentration 198.0 uM, Number of replicates 2.0, Standard deviation 0.3445953308233743 %) was 38%.
With `OCc1cc(C2CCN(Cc3c[nH]c4ccccc34)CC2)no1` the inhibition (PRVABC59, Concentration 49.5 uM, Number of replicates 2.0, Standard deviation 0.29821086957580095 %) was 48.5%, the inhibition (PRVABC59, Concentration 99.01 uM, Number of replicates 2.0, Standard deviation 0.4460202044782944 %) was 64.3% and the inhibition (PRVABC59, Concentration 198.0 uM, Number of replicates 2.0, Standard deviation 0.7494127761974186 %) was 75.2%.
Work on `O=C(O)c1ccc(C2CCN(Cc3c[nH]c4ccccc34)CC2)cc1` yielded an inhibition (PRVABC59, Concentration 49.5 uM, Number of replicates 2.0, Standard deviation 0.6949576992221913 %) of 10.8%, an inhibition (PRVABC59, Concentration 99.01 uM, Number of replicates 2.0, Standard deviation 0.3163616627681085 %) of 22.8% and an inhibition (PRVABC59, Concentration 198.0 uM, Number of replicates 2.0, Standard deviation 0.22041520507002849 %) of 37.7%.
Work on `c1ccc(C2CCN(Cc3c[nH]c4ccccc34)CC2)nc1` yielded an inhibition (PRVABC59, Concentration 49.5 uM, Number of replicates 2.0, Standard deviation 1.1072658196883798 %) of 59.8%, an inhibition (PRVABC59, Concentration 99.01 uM, Number of replicates 2.0, Standard deviation 0.7753455634987777 %) of 75.2% and an inhibition (PRVABC59, Concentration 198.0 uM, Number of replicates 2.0, Standard deviation 0.5497459588871212 %) of 86%.
`NS(=O)(=O)c1ccc(C2CCN(Cc3c[nH]c4ccccc34)CC2)cc1` showed an inhibition (PRVABC59, Concentration 49.5 uM, Number of replicates 2.0, Standard deviation 0.10609946491696037 %) of 65%, an inhibition (PRVABC59, Concentration 99.01 uM, Number of replicates 2.0, Standard deviation 0.029644407368622425 %) of 80.2% and an inhibition (PRVABC59, Concentration 198.0 uM, Number of replicates 2.0, Standard deviation 0.031203503588737417 %) of 89.2%.
For `CCC1CCN(Cc2c[nH]c3ccccc23)CC1`, the inhibition (PRVABC59, Concentration 49.5 uM, Number of replicates 2.0, Standard deviation 2.1085872748623196 %) was 21.4%, the inhibition (PRVABC59, Concentration 99.01 uM, Number of replicates 2.0, Standard deviation 0.9763502903682051 %) was 37.3% and the inhibition (PRVABC59, Concentration 198.0 uM, Number of replicates 2.0, Standard deviation 0.045944785323907715 %) was 55.2%.
With `O=C1NCc2ccccc2C12CCNCC2` the inhibition (PRVABC59, Concentration 49.5 uM, Number of replicates 2.0, Standard deviation 1.3304043012280913 %) was 0.782%, the inhibition (PRVABC59, Concentration 99.01 uM, Number of replicates 2.0, Standard deviation 0.8986974193851874 %) was 2.65% and the inhibition (PRVABC59, Concentration 198.0 uM, Number of replicates 2.0, Standard deviation 5.074631109254522 %) was 2.34%.
In the case of `CCn1ccnc(N2CC[C@H](C(C)(C)C)C2)c1=O`, the inhibition (PRVABC59, Concentration 49.5 uM, Number of replicates 2.0, Standard deviation 2.222905543826298 %) is reported as 4.07%, the inhibition (PRVABC59, Concentration 99.01 uM, Number of replicates 2.0, Standard deviation 1.7617429882024038 %) is reported as 10.1% and the inhibition (PRVABC59, Concentration 198.0 uM, Number of replicates 2.0, Standard deviation 1.0233659428190776 %) is reported as 20.1%.
`c1ccc2c(CN3CCC(c4cnco4)CC3)c[nH]c2c1` was tested, and the inhibition (PRVABC59, Concentration 49.5 uM, Number of replicates 2.0, Standard deviation 0.1050178081967768 %) was 41.5%, the inhibition (PRVABC59, Concentration 99.01 uM, Number of replicates 2.0, Standard deviation 0.24613759530362114 %) was 59.4% and the inhibition (PRVABC59, Concentration 198.0 uM, Number of replicates 2.0, Standard deviation 0.2970051325336013 %) was 74.9%.
`c1ccc2c(CN3CCC(c4ccn[nH]4)CC3)c[nH]c2c1` was tested, and the inhibition (PRVABC59, Concentration 49.5 uM, Number of replicates 2.0, Standard deviation 1.3620998271263447 %) was 41.5%, the inhibition (PRVABC59, Concentration 99.01 uM, Number of replicates 2.0, Standard deviation 0.5632518321987402 %) was 58.4% and the inhibition (PRVABC59, Concentration 198.0 uM, Number of replicates 2.0, Standard deviation 0.6599886276000965 %) was 73.5%.
Work on `COc1cccc(C2CCN(Cc3c[nH]c4ccccc34)CC2)c1` yielded an inhibition (PRVABC59, Concentration 49.5 uM, Number of replicates 2.0, Standard deviation 0.042125269324456455 %) of 39.6%, an inhibition (PRVABC59, Concentration 99.01 uM, Number of replicates 2.0, Standard deviation 0.10921765735719036 %) of 56.3% and an inhibition (PRVABC59, Concentration 198.0 uM, Number of replicates 2.0, Standard deviation 0.2075162463769664 %) of 67.5%.
`c1cnc(C2CCN(Cc3c[nH]c4ccccc34)CC2)nc1` showed an inhibition (PRVABC59, Concentration 49.5 uM, Number of replicates 2.0, Standard deviation 0.6038611636759568 %) of 44.9%, an inhibition (PRVABC59, Concentration 99.01 uM, Number of replicates 2.0, Standard deviation 0.27239407040154384 %) of 62.7% and an inhibition (PRVABC59, Concentration 198.0 uM, Number of replicates 2.0, Standard deviation 0.2641885847586549 %) of 77.4%.
`COC[C@@H](C)CN1CC[C@H](c2c[nH]c3ccccc23)C1` was tested, and the inhibition (PRVABC59, Concentration 49.5 uM, Number of replicates 2.0, Standard deviation 1.4380791310486918 %) was 4.02%, the inhibition (PRVABC59, Concentration 99.01 uM, Number of replicates 2.0, Standard deviation 1.4278249713933853 %) was 8.28% and the inhibition (PRVABC59, Concentration 198.0 uM, Number of replicates 2.0, Standard deviation 1.555996909462895 %) was 14.7%.
`OC1(c2ccccc2)CCN(Cc2c[nH]c3ccccc23)CC1` showed an inhibition (PRVABC59, Concentration 49.5 uM, Number of replicates 2.0, Standard deviation 0.6104232594017089 %) of 13%, an inhibition (PRVABC59, Concentration 99.01 uM, Number of replicates 2.0, Standard deviation 0.9927585642556782 %) of 22.8% and an inhibition (PRVABC59, Concentration 198.0 uM, Number of replicates 2.0, Standard deviation 2.2070409642846154 %) of 34.8%.
Work on `CCc1cc(C)nc(C2CCN(Cc3c[nH]c4ccccc34)CC2)n1` yielded an inhibition (PRVABC59, Concentration 49.5 uM, Number of replicates 2.0, Standard deviation 0.9221110052573533 %) of 41.8%, an inhibition (PRVABC59, Concentration 99.01 uM, Number of replicates 2.0, Standard deviation 1.5508934318704077 %) of 59.5% and an inhibition (PRVABC59, Concentration 198.0 uM, Number of replicates 2.0, Standard deviation 1.118702788500296 %) of 75.2%.
`Cn1nccc1C1CCN(Cc2c[nH]c3ccccc23)CC1` showed an inhibition (PRVABC59, Concentration 49.5 uM, Number of replicates 2.0, Standard deviation 1.4229504354820093 %) of 24.6%, an inhibition (PRVABC59, Concentration 99.01 uM, Number of replicates 2.0, Standard deviation 1.2388422115932054 %) of 38.2% and an inhibition (PRVABC59, Concentration 198.0 uM, Number of replicates 2.0, Standard deviation 1.0765748217775348 %) of 55.9%.
`c1ccc(COC2CCN(Cc3c[nH]c4ccccc34)CC2)cc1` was tested, and the inhibition (PRVABC59, Concentration 49.5 uM, Number of replicates 2.0, Standard deviation 2.313702836748105 %) was 23.5%, the inhibition (PRVABC59, Concentration 99.01 uM, Number of replicates 2.0, Standard deviation 1.2274106375778986 %) was 39.6% and the inhibition (PRVABC59, Concentration 198.0 uM, Number of replicates 2.0, Standard deviation 0.262548566589399 %) was 58.3%.
`c1cncc(C2CCN(Cc3c[nH]c4ccccc34)CC2)c1` gave an inhibition (PRVABC59, Concentration 49.5 uM, Number of replicates 2.0, Standard deviation 0.34229175267116285 %) of 61.9%, an inhibition (PRVABC59, Concentration 99.01 uM, Number of replicates 2.0, Standard deviation 0.300803069346615 %) of 77.1% and an inhibition (PRVABC59, Concentration 198.0 uM, Number of replicates 2.0, Standard deviation 0.06482927085509294 %) of 87.7%.
